In test [1] the target is mouse Estrogen Receptor alpha (Era), Esr1 (gene 13982) (UniProt P19785). As to the kind of experiment: NVS_NR_mERa: NovaScreen (NVS) Nuclear Receptor Binding Assay for mouse Estrogen Receptor alpha (Era) (AID 2283378).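 Further: hit means loss of bound radioligand signal relative to DMSO.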 An outline of the steps: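 Filter radiodetection of radioligand displacement from extracted receptor protein, measured 18 h post-dose. Single 25 uM concentration in duplicate initially, with concentration-series follow-up. Binding loss fitted relative to DMSO.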
mouse Estrogen Receptor alpha (Era), Esr1 (gene 13982), sequence (P19785 whole entry, looked up): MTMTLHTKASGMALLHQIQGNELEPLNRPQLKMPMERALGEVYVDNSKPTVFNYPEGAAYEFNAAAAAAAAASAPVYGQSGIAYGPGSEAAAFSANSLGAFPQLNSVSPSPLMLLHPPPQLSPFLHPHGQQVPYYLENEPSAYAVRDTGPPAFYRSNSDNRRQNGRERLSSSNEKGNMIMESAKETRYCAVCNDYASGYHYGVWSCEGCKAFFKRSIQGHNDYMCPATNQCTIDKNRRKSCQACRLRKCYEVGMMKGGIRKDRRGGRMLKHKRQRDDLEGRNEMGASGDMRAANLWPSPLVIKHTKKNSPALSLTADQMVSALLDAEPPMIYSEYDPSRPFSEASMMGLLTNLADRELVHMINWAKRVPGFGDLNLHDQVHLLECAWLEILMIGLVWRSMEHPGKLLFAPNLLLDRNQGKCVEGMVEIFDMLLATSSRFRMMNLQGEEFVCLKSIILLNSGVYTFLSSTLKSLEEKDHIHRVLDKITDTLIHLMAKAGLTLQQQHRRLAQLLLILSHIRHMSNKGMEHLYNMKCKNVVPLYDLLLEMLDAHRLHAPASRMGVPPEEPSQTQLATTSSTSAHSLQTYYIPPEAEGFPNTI

The target of test [2] is Estrogen receptor beta (Homo sapiens) (UniProt Q92731). Put plainly: OT_ER_ERbERb_1440: Odyssey Thera (OT) 24-hour HEK293T Protein-Complementation Assay for Estrogen Receptor-beta/-beta Homodimer (AID 2283380).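 Further: scored as signal increase over DMSO baseline for both agonists and antagonists.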 The method, boiled down: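 HEK293T cells stably expressing ER beta LBD (aa 310-547) homodimer fragment-complementation reporter, dosed 24 h. Cells formaldehyde-fixed, Draq5-stained; gain in nuclear (agonist) or nuclear plus cytoplasmic (antagonist) fluorescence versus DMSO read by laser scanning cytometry.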
Estrogen receptor beta (Homo sapiens), sequence (Q92731 whole entry, looked up, the tested form may be a part): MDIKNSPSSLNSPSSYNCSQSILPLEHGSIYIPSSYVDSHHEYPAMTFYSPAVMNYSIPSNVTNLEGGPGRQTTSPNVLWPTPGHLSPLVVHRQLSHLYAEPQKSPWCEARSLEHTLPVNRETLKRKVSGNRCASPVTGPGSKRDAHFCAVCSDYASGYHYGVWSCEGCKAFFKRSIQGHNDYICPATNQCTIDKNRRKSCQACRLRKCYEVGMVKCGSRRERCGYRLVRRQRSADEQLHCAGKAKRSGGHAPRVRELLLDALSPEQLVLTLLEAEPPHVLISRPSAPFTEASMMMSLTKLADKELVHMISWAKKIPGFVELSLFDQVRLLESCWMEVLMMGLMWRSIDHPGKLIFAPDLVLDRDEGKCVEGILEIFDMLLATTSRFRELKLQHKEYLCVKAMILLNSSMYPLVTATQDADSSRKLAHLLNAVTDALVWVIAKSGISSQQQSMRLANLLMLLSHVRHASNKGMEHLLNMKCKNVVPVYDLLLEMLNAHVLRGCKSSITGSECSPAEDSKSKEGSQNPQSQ

Test [3] has as its target Estrogen receptor (Homo sapiens) (UniProt P03372). Put plainly: OT_ERa_GFPERaERE_0480: Odyssey Thera (OT) 8-hour HeLa Transcription Induction Assay for Estrogen Receptor (AID 2283381; active means hit-call score of the fitted dose curve at least 0.9, where 1 is the maximum; inactive means score below 0.9). An outline of the steps:
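Fluorescent reporter signal, imaged by microscopy and scored with image-analysis algorithms, was taken 8 h after chemical dosing of HeLa cells; activity was fitted upward relative to DMSO.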

For test [4] the target is unchanged. Put plainly: OT_ERa_GFPERaERE_0120: Odyssey Thera (OT) 2-hour HeLa Transcription Induction Assay for Estrogen Receptor (AID 2283382). The method, boiled down:
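HeLa, 384-well, 2 h chemical exposure; GFP reporter induction (ERE), fluorescence microscopy; high content image analysis; positive fitting direction vs DMSO.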

For test [5], the target named is Retinoic acid receptor RXR-alpha (Homo sapiens) (UniProt P19793). As to the kind of experiment: OT_NURR1_NURR1RXRa_0480: Odyssey Thera (OT) 8-hour HEK293T Protein Complementation Assay for Nurr1/retinoid X receptor (RXR) (AID 2283385). The method, boiled down: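 8 h compound exposure, HEK293T; Nurr1/RXRα fragment complementation; fluorescence intensity; positive fitting direction vs DMSO baseline.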
Retinoic acid receptor RXR-alpha (Homo sapiens), sequence (P19793 whole entry, looked up, the tested form may be a part): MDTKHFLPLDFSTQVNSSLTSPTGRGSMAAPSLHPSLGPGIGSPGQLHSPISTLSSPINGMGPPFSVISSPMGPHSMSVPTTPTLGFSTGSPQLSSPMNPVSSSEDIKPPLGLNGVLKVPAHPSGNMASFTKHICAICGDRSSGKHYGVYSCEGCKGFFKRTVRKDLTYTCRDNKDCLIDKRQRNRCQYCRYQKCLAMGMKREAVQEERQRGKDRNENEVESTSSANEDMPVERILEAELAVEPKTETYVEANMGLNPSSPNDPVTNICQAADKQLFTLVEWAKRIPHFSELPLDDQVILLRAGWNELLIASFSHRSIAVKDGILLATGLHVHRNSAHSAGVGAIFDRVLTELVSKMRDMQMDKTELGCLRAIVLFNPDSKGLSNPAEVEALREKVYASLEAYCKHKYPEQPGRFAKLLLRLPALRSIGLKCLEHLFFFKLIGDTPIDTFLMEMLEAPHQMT

The target is the same in test [6]. As to the kind of experiment: OT_NURR1_NURR1RXRa_1440: Odyssey Thera (OT) 24-hour HEK293T Protein Complementation Assay for Nurr1/retinoid X receptor (RXR) (AID 2283386). The method, boiled down:
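Interaction of Nurr1 with RXRα brings fused reporter fragments together in human HEK293T cells, restoring a functional reporter. Fluorescence intensity is measured 24 h after chemical treatment, and values are analysed in the positive direction against DMSO.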

For test [7], the target named is Peroxisome proliferator-activated receptor gamma (Homo sapiens) (UniProt P37231). Put plainly: OT_PPARg_PPARgSRC1_0480: Odyssey Thera (OT) 8-hour Protein-Complementation Assay for Peroxisome Proliferator-activated Receptor Gamma / SRC-1 Co-activator (AID 2283387).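 Further: nuclear to cytoplasmic split Venus YFP fluorescence ratio reporting PPARg SRC-1 interaction.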 An outline of the steps:
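Split-YFP (IFP1/IFP2) PPARg/SRC-1 reporter, HEK293T, 37 °C, 5% CO2; 8 h compound; formaldehyde fix + Draq5; high-content imaging, N/C ratio, ≥350 cells/image, positive direction vs DMSO.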

The nature of test [8]: CEETOX_H295R_11DCORT: CeeTox H295R High-throughput Steroidogenesis Assay for 11-Deoxycortisol (11DCORT) (AID 2283432; active means hit-call score of the fitted dose curve at least 0.9, where 1 is the maximum; inactive means score below 0.9;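 further: 11-deoxycortisol secreted into the medium measured by LC-MS/MS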). The settings on record: actives raise or lower the signal. An outline of the steps:
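Steroidogenesis in human H295R cells: 48 h chemical exposure after forskolin priming, 11-deoxycortisol measured by LC-MS/MS.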

Test [9] is described as follows: CEETOX_H295R_OHPREG: CeeTox H295R High-throughput Steroidogenesis Assay for OH-Pregnenolone (OHPREG) (AID 2283434; active means hit-call score of the fitted dose curve at least 0.9, where 1 is the maximum; inactive means score below 0.9). The following applies: actives raise or lower the signal. The method, boiled down: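 H295R cells pre-stimulated 48 h with 10 uM forskolin, then exposed 48 h to chemical in 0.1% DMSO. 17alpha-hydroxypregnenolone in medium quantified by MTBE extraction and HPLC-MS/MS; bidirectional fit versus DMSO, viability checked by MTT.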

Test [10] can be described thus: CEETOX_H295R_OHPROG: CeeTox H295R High-throughput Steroidogenesis Assay for OH-Progesterone (OHPROG) (AID 2283435; active means hit-call score of the fitted dose curve at least 0.9, where 1 is the maximum; inactive means score below 0.9;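 further: 17alpha-hydroxyprogesterone secreted into medium measured by HPLC-MS/MS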). The settings on record: actives raise or lower the signal. An outline of the steps: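 H295R, 10 uM forskolin prestim 48 h; cmpd in 0.1% DMSO 48 h; medium MTBE-extracted, HPLC-MS/MS for OH-progesterone; 7-pt std curve; bidirectional fit vs DMSO; MTT viability, chemicals diluted until viability >/=70%.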

A short description of test [11]: CEETOX_H295R_CORTIC: CeeTox H295R High-throughput Steroidogenesis Assay for Corticosterone (CORTIC) (AID 2283437; active means hit-call score of the fitted dose curve at least 0.9, where 1 is the maximum; inactive means score below 0.9;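 further: corticosterone secreted into medium quantified by mass spectrometry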). The settings on record: actives raise or lower the signal. An outline of the steps:
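H295R adrenal cells prestimulated 48 hours with 10 uM forskolin, then exposed 48 hours to chemical in 0.1% DMSO. Corticosterone in medium measured by HPLC-MS/MS after MTBE extraction; MTT viability in the same wells; bidirectional fit versus DMSO.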

Test [12] is described as follows: CEETOX_H295R_CORTISOL: CeeTox H295R High-throughput Steroidogenesis Assay for Cortisol (AID 2283438; active means hit-call score of the fitted dose curve at least 0.9, where 1 is the maximum; inactive means score below 0.9;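 further: cortisol secreted into medium quantified by LC-MS/MS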). The settings on record: actives raise or lower the signal. An outline of the steps:
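Forskolin 10 uM 48 h prestim → test cmpd in DMSO (0.1% final) 48 h → medium MTBE-extracted → LC-MS/MS cortisol vs 7-pt std curve. Gain/loss of signal fitted vs DMSO. MTT viability in same wells.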

Test [13] in a line: CEETOX_H295R_DOC: CeeTox H295R High-throughput Steroidogenesis Assay for DOC (AID 2283439; active means hit-call score of the fitted dose curve at least 0.9, where 1 is the maximum; inactive means score below 0.9). The settings on record: actives raise or lower the signal. The method, boiled down: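 Readout: 11-deoxycorticosterone in culture medium by reverse-phase C18 HPLC with ESI+ tandem MS after MTBE extraction. Cells: H295R, forskolin-primed (10 uM, 48 h), chemical-treated 48 h; DMSO 0.1% final. Activity fitted bidirectionally versus DMSO.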

Test [14] in a line: CEETOX_H295R_ESTRADIOL: CeeTox H295R High-throughput Steroidogenesis Assay for Estradiol (AID 2283440; active means hit-call score of the fitted dose curve at least 0.9, where 1 is the maximum; inactive means score below 0.9;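 further: estradiol secreted into medium quantified by LC-MS/MS after dansyl derivatisation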). The following applies: actives raise or lower the signal. The method, boiled down:
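Estradiol in spent medium measured by LC-MS/MS after dansyl chloride derivatisation. Forskolin-primed (10 uM, 48 h) human adrenal H295R cells received test chemical 48 h at 0.1% DMSO; concentrations lowered until MTT viability >/=70%.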

Test [15] is described as follows: CEETOX_H295R_ESTRONE: CeeTox H295R High-throughput Steroidogenesis Assay for Estrone (AID 2283441; active means hit-call score of the fitted dose curve at least 0.9, where 1 is the maximum; inactive means score below 0.9;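 further: estrone secreted into medium measured by LC-MS/MS after dansyl derivatization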). The following applies: actives raise or lower the signal. An outline of the steps:
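H295R cells prestimulated 48 h with 10 uM forskolin, then exposed 48 h to chemicals in 0.1% DMSO final; estrone in medium extracted with MTBE, dansyl-derivatized, quantified by HPLC-MS/MS; bidirectional fitting versus DMSO, viability by MTT.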

In test [16] the target is Agonist Androgen Response Element (ARE), AR (gene 367) (UniProt P10275). Put plainly: OT_AR_ARELUC_AG_1440: Odyssey Thera (OT) 24-hour CHO-K1 Luciferase Assay for Agonist Androgen Response Element (ARE) (AID 2283379). The method, boiled down:
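CHO-K1 cells carrying an ARE-driven luciferase reporter were exposed to compounds for 24 h. Luminescence was then read after adding a D-luciferin/ATP mix, and activity was scored as a gain in signal over DMSO vehicle.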

The target of test [17] is Bile acid receptor (Homo sapiens) (UniProt Q96RI1). As to the kind of experiment: OT_FXR_FXRSRC1_0480: Odyssey Thera (OT) 8-hour HEK293T Protein-Complementation Assay for Farnesoid X receptor/SRC-1 Co-activator (AID 2283383). The method, boiled down:
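Human kidney HEK293T cells carried FXR/SRC-1 fragment-complementation constructs. Compounds were added and incubated 8 h. Reporter reassembly upon receptor–co-activator interaction was then quantified by fluorescence, with curves fitted in the positive direction relative to DMSO.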

For test [18] the target is unchanged. Put plainly: OT_FXR_FXRSRC1_1440: Odyssey Thera (OT) 24-hour HEK293T Protein-Complementation Assay for Farnesoid X receptor/SRC-1 Co-activator (AID 2283384). The method, boiled down: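 Compounds are applied to human kidney HEK293T cells expressing bait and prey fused to reporter protein fragments; after 24 h, reconstituted reporter fluorescence is measured. Activity is fitted as signal gain over DMSO.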

Test [19] concerns the target Peroxisome proliferator-activated receptor gamma (Homo sapiens) (UniProt P37231). Put plainly: OT_PPARg_PPARgSRC1_1440: Odyssey Thera (OT) 24-hour Protein-Complementation Assay for Peroxisome Proliferator-activated Receptor Gamma/ SRC-1 Co-activator (AID 2283388).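 Further: nuclear to cytoplasmic ratio of reconstituted Venus YFP fluorescence in fixed imaged cells.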 An outline of the steps: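 Readout is the 488 nm N/C fluorescence ratio from fixed, Draq5-stained HEK293T cells after 24 h compound exposure. Cells carried transiently transfected PPARg and SRC-1 fused to Venus fragments, transfected 48 h before treatment.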

Several values for one entry are separate records, joined by “and”; a condition that tells them apart may be missing. Equal values may be shown once. Records with an inconclusive call do not appear. More than one record can exist for a structure, and the calls need not agree. Activity calls are given as the source filed them. How the source made its calls, unless noted: active means hit-call score of the fitted dose curve at least 0.9, where 1 is the maximum; inconclusive means response in the unintended direction; inactive means score below 0.9.

Peroxisome proliferator-activated receptor gamma (Homo sapiens), sequence (P37231 whole entry, looked up, the tested form may be a part): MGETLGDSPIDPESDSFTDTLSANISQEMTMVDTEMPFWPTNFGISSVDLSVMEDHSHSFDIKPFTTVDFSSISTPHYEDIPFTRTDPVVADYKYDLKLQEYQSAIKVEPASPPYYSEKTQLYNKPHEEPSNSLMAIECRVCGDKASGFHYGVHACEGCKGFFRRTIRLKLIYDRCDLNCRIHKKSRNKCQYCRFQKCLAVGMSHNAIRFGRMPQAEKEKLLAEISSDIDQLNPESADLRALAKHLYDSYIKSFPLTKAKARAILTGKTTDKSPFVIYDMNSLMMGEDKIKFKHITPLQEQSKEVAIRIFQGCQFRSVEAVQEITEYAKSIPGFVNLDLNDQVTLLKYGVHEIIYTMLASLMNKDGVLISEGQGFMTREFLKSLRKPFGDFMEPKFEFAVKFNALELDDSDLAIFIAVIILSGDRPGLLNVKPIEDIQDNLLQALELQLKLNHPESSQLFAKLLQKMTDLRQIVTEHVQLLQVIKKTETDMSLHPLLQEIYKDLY
Estrogen receptor (Homo sapiens), sequence (P03372 whole entry, looked up): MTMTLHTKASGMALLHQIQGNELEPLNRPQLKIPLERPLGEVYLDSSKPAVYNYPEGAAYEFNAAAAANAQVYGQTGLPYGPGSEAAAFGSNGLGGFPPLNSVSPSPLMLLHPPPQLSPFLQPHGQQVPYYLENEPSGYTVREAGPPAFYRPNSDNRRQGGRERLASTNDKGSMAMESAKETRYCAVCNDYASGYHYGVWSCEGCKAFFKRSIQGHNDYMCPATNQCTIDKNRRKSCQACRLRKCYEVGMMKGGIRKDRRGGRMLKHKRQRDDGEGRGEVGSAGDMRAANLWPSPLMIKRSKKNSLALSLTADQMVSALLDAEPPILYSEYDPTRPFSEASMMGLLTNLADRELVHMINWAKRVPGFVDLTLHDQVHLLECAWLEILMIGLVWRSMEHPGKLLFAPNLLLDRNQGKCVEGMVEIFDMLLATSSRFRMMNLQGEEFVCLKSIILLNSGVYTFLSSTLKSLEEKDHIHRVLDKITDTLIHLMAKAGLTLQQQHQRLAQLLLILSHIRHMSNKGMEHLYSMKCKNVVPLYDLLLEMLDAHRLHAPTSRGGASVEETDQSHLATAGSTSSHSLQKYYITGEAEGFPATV
Bile acid receptor (Homo sapiens), sequence (Q96RI1 whole entry, looked up, the tested form may be a part): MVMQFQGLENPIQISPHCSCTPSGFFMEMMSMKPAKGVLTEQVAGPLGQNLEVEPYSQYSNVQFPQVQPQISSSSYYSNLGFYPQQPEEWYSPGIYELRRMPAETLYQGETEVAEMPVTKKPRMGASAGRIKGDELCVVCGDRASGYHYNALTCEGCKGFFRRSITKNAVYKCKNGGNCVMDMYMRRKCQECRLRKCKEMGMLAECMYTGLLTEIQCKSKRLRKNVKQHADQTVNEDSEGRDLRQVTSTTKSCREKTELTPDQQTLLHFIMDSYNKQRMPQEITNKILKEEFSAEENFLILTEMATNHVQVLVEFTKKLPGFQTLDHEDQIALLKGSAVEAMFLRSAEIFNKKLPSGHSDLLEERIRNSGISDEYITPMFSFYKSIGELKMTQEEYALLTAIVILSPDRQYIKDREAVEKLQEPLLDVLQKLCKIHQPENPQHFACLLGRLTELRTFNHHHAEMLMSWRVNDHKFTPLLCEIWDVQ
Agonist Androgen Response Element (ARE), AR (gene 367), sequence (P10275 whole entry, looked up): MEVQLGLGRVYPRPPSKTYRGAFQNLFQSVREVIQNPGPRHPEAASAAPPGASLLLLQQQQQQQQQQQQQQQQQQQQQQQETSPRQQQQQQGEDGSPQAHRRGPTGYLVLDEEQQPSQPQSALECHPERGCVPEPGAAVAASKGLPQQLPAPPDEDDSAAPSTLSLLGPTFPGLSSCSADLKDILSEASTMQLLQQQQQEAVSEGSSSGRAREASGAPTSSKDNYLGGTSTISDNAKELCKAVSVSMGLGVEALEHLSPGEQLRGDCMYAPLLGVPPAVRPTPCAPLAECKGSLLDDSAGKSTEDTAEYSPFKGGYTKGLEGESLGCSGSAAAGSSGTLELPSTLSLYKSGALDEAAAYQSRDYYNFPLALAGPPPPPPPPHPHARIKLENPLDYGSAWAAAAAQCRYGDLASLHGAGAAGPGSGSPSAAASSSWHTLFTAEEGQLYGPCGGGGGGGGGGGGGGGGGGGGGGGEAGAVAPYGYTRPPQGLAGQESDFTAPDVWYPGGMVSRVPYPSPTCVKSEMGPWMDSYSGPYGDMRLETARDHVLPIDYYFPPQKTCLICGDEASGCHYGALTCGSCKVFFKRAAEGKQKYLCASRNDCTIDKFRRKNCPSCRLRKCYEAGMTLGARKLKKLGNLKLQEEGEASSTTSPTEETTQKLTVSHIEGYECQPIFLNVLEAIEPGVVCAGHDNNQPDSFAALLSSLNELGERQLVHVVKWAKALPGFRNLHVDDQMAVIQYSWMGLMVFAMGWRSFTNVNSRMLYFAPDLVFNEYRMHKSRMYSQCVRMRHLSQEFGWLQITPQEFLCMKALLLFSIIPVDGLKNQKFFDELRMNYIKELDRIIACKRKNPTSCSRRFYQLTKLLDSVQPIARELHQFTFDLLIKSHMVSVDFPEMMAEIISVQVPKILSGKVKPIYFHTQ

Regarding `c1ccc2c(c1)-c1cccc3c1c-2cc1ccccc13`, the outcome in [1], in test [2], in test [3], in [5], in [6] and in test [7] was inactive. The compound was called inactive in test [11], in test [12], in test [14] and in test [15]. For the same compound, the concentration at half-maximal activity (AC50) in [4] is 77.5 µM (active); in test [6], 11.2 µM (active); in [8] it was 2.55 µM (active); in [9], 2 µM (active); in [10] it was 3.71 µM (active); in [13], 1.84 µM (active).

Regarding `OCCOCCOCCO`, the compound was classed as inactive in [1], in [16], in test [2], in test [3], in test [4] and in [5]. Besides, the compound was classed as inactive in test [6] and in test [7].

Regarding `CCc1cccc(CC)c1N`, the outcome in test [16], in [2], in test [3], in test [4], in test [5] and in test [6] was inactive.

As to `Cc1nccn1-c1ccc(Sc2cccc(C3(C(N)=O)CCOCC3)c2)cc1`, the half-maximal activity concentration (AC50) in test [2] was 31.9 µM (active); in [3] it was 17.4 µM (active); in [17] it was 4.07 µM (active); in test [18], 9.64 µM (active); in [6], 50 µM (active). Further, the compound was classed as inactive in test [4], in test [5], in test [6] and in test [7].

Regarding `COS(C)(=O)=O`, the result in test [1], in [3], in [5], in test [6], in test [7] and in [19] was inactive.

For the compound `Cc1cccc(O)c1C`, the compound was called inactive in [1], in [2], in test [3], in test [4], in test [17] and in [18]. The compound was classed as inactive in test [7].

In the case of `COCc1nnc(-c2ccc[n+]([O-])c2)n1-c1c(Cl)c(Cl)cc2[nH]c(=O)c(=O)[nH]c12`, the compound was called inactive in test [2], in test [3], in test [4], in test [17], in test [5] and in test [6]. For the same compound, in test [7], the outcome was inactive.

`COc1cc(C(C)C)c2c(c1)S(=O)(=O)N(COc1cc(=O)n3cccc(OCCN4CCCCC4)c3n1)C2=O`: the result in [16], in test [4], in test [17], in test [6] and in test [7] was inactive. Besides, the AC50 in test [3] was 23.2 µM (active); in test [18], 19.3 µM (active); in [5] it was 3.02 µM (active) and 4 µM (active); in test [6], 2.9 µM (active).

Consider `CC(C)CCCCCCOC(=O)C1CCCCC1C(=O)OCCCCCCC(C)C` (stereo unspecified), for which the compound was called inactive in test [1], in test [2], in test [3], in test [4], in [17] and in test [5]. In addition, the compound was called inactive in test [6] and in test [7].

(Values after PubChem BioAssay (EPA / NIEHS).)
